Compound activity as filed in PubChem BioAssay.
In the library only some 2.3% were active in any assay of this set; here they are far more common.
M1 ag = human M1 muscarinic receptor agonists, primary screen, Fluo-8 calcium fluorescence, CHO-K1 cells, HTS | Muscarinic acetylcholine receptor M1 (Homo sapiens), P11229 | AID 588814, 2011 | 360,000 tested, 0.33% active | CHO-K1 hM1, agonist mode; 0% DMSO, 100% acetylcholine EC100 | activation, % at 3 µM;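 active means activation above the run's mean compound activation plus 3 SD, cut at about 16% in these data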;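 further: peak over basal fluorescence ratio within a 140 s kinetic read after compound addition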
Target sequence (P11229 whole entry, looked up): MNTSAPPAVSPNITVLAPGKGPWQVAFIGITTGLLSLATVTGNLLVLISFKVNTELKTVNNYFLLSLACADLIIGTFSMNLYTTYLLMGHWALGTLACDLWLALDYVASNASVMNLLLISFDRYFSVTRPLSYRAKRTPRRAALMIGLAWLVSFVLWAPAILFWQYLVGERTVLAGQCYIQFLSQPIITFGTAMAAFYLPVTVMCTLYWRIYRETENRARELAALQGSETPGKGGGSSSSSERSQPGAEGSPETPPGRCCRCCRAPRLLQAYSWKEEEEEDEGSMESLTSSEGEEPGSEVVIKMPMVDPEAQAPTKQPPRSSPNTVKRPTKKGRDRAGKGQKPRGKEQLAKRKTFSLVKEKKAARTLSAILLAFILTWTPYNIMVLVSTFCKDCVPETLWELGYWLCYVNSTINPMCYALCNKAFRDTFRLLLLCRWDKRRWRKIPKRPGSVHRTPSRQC
CHO-K1 Ca ag = counter-screen for M1 agonists: effect in parental CHO-K1 cells; Fluo-8 calcium fluorescence; scaled to maximal ATP response, vehicle zero; activation, % at 3 µM; 360,000 tested, 0.48% active; AID 602248, 2012; in the data active means activation above about 15%;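 further: untransfected CHO-K1 host cells lacking M1 receptor as counterscreen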
CHO-K1 Ca PAM = nonselective calcium activators in parental CHO-K1 cells, primary screen, counter-screen for M1 PAM project, cell-based, Fluo-8 calcium fluorescence, full deck, 1536-well; ATP EC20; 0% at ATP EC20, 100% at ATP max; activation, % at 3 µM; 360,000 tested, 0.02% active;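 active means activation above the run cutoff, the mean activation of all test compounds plus 3 SD, cut at about 40% in these data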;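 further: peak over basal fluorescence ratio in a 140 s read after ATP addition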
CHRM1 PAM = human M1 muscarinic receptor positive allosteric modulators, primary screen, CHO-K1 cells, Fluo-8 calcium fluorescence, 1536-well; CHO-K1 hM1, ACh EC20; 0% = ACh EC20, 100% = maximal ACh; activation, % at 3 µM; 360,000 tested, 0.088% active; in the data active means activation above about 19%, passing the limit was not always enough
CHO-K1 Ca antag = counter-screen for M1 antagonists: effect in parental CHO-K1 cells; ATP-induced calcium, Fluo-8 fluorescence; inhibition, % at 3 µM; AID 602250; 360,000 tested, 0.6% active;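 active means inhibition above a per-plate cutoff, the plate's mean sample inhibition plus 3 SD, cut at about 24% in these data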;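 further: 0% = DMSO plus EC80 ATP and 100% = DMSO alone without ATP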
CHRM1 antagonist = human M1 muscarinic receptor antagonists, primary screen, CHO-K1 cells, Fluo-8 calcium fluorescence, 1536-well | Muscarinic acetylcholine receptor M1 (Homo sapiens), P11229 | CHO-K1 hM1, ACh EC80 antagonist | inhibition, % at 3 µM | 360,000 tested, 1.3% active | AID 588852, 2011;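 active means percent inhibition above its own plate's cutoff, namely the mean of that plate's compound wells plus 3 SD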;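 further: peak over basal fluorescence ratio during 140 s after agonist addition; 0% = ACh EC80 plus DMSO and 100% = DMSO alone without agonist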
Numbers without * were called inactive; nt = no result shown.

SMILES	M1 ag	CHO-K1 Ca ag	CHO-K1 Ca PAM	CHRM1 PAM	CHO-K1 Ca antag	CHRM1 antagonist
CC(=O)Nc1ccc(Nc2c3c4c(cccc4n(C)c2=O)C(=O)c2ccccc2-3)cc1	-3.5	2.3	17.7	2.4	-5.9	0.2
CCOC(=O)C1=C(C)Nc2ccccc2N/C1=N\S(=O)(=O)c1ccc(Cl)cc1	-6.9	5.4	-1.2	-14.7	-7.4	36.6*
COc1ccccc1OCCCCOc1ccccc1C(C)=O	-4.8	11.6	7.5	-16.5	4.7	12.8
O=C1NN=C2CCCCCCC12 (centres undefined)	-7.5	0.3	8.7	-29.3	-0.9	97.8*
COc1ccc(CCNc2oc(Cc3cccc4ccccc34)nc2C#N)cc1OC	-3.1	0.8	-4.6	-3.0	16.5	14.9
Cc1ccc(C)c(C(=O)OCC(=O)Nc2ccc(N3CCOCC3)cc2)c1	3.2	0.7	12.2	24.6*	-18.8	-23.8
COC(=O)c1ccc(CN2CCCCC2)cc1	27.4*	0.3	14.9	-9.3	-9.8	25.6
CC(=O)c1ccc(NC(=O)Cn2cnc(S(=O)(=O)N3CCc4ccccc43)c2)cc1	1.7	-0.2	-24.0	10.5	24.6*	-4.8
CCN(CC)CCC#CC1(O)c2ccccc2-c2ccccc21	-9.3	1.1	15.9	-29.5	-13.0	99.4*
O=C(CCCNC(=O)c1ccc(Cl)cc1)Nc1ncccc1O	9.7	0.3	-19.6	26.3*	10.9	-16.9
O=C(Nc1ccccc1)Nc1cccc(C(F)(F)F)c1	4.9	10.7	-11.2	-22.6	30.0*	18.1
CCN(c1ccccc1)S(=O)(=O)c1nnc(NC(=O)c2ccccc2OC)s1	-0.5	1.1	18.8	-3.0	1.9	7.2
C[C@@H]1CN([C@@H](C)CO)C(=O)c2cc(C3=CCCCC3)cnc2O[C@H]1CN(C)C(=O)Nc1cccc(F)c1	-7.6	0.3	13.3	10.1	-7.1	-14.7
Nc1ccc(/C=C/C(=O)c2cccs2)cc1	14.4	22.1*	-0.3	-3.4	9.7	11.5
CCOC(=O)N1CCN(C(=O)Cc2c(C(=O)O)n(C)c3ccccc23)CC1	27.5*	-0.1	18.4	1.1	-12.7	-5.0
Cc1ccnc2nc(C(=O)OCC(=O)NC3CCC(C)CC3)nn12 (centres undefined)	-4.3	0.4	3.1	7.8	-6.8	-12.7
Cc1ccc2[nH]c3c(N4CCc5ccccc5C4)ncnc3c2c1	4.5	9.9	-4.3	-14.5	34.8*	30.0*
Cc1ccc(NCc2cccc(B(O)O)c2)cc1	2.7	0.1	0.8	11.4	2.2	-8.4
O=C(Nc1nnc(-c2ccccc2Cl)o1)c1ccco1	-4.3	0.1	4.7	3.2	-0.5	0.1
CCOC(=O)N1CCC(NCCNC(=O)c2ccc(Cl)cc2)CC1	21.6*	1.2	3.1	-1.6	-4.2	6.7
O=C(NC1CCCCC1)C(c1ccccc1)N1CCCC1 (centres undefined)	-6.3	0.3	4.1	-25.6	-3.1	79.8*
CCOC(=O)C1(CCc2ccccc2)CCN(Cc2ccc(C(=O)OC)cc2)CC1	-4.2	0.4	-9.6	-3.9	-8.5	-2.4
Cc1nn(C(=O)c2cccc([N+](=O)[O-])c2)c(C)c1Sc1ccccc1	-4.3	-0.7	-7.7	-1.4	26.2*	15.1
CCCN1C2CCCC1CC(NC(=O)c1ccccc1)C2 (centres undefined)	-5.9	0.0	-3.2	-16.1	-1.2	41.9*
CCOC(=O)N1CCN(c2c(-c3ccc(C)cc3)c(=O)c2=O)CC1	1.3	-0.3	3.8	13.2	13.7	-24.4
SMILES	M1 ag	CHO-K1 Ca ag	CHO-K1 Ca PAM	CHRM1 PAM	CHO-K1 Ca antag	CHRM1 antagonist
CC(C)(C)c1ccc(-n2ncc3c2CCCC3NC(=O)c2ccncc2)cc1 (centres undefined)	-4.4	3.6	9.8	-19.4	-2.2	61.8*
O=C(/C=C/c1cccc(Cl)c1)NCc1ccccc1	-5.7	-0.7	5.6	-10.3	-10.4	41.2*
CCOC(=O)C1CCN(CC(=O)c2c(C)n(C)c3ccc(OC)cc23)CC1	-4.3	0.2	-2.4	21.8	6.0	-18.7
Nc1cc2c(cc1Cl)-c1ccc([N+](=O)[O-])cc1C2=NO	0.4	3.6	13.2	-0.5	-2.0	1.7
COc1cccc(NC(=O)CN(C)C(=O)CC2CCCC2)c1	-1.8	2.1	17.1	5.3	-6.1	-11.1
CN1OC[C@@H]2CN(C(=O)c3cccc4ccccc34)[C@H](c3ccccc3Br)C[C@@H]21	-5.5	0.2	4.3	-3.2	13.4	7.9
COc1ccccc1N1CCN(C(=O)c2ccc(CS(=O)(=O)c3ccccc3OC)o2)CC1	17.4*	4.4	5.0	-3.0	12.0	11.7
COc1cc(-c2nc(-c3ccc4c(c3)-c3ccccc3S4(=O)=O)c(-c3ccccc3)[nH]2)cc(OC)c1OC	-2.3	2.4	-0.6	-5.3	15.5	21.9
Cc1ccc(S(=O)(=O)NN=CC2(c3ccccc3)CC2)cc1	-3.0	-0.4	42.0*	5.9	-4.5	-19.9
COc1cccc(CNC[C@H]2O[C@@H](n3ccc(N)nc3=O)[C@H](O)[C@@H]2O)c1OCc1ccc(F)cc1Cl	-3.3	0.0	-4.4	2.6	-1.8	-0.8
CC1CCN(S(=O)(=O)N2CCC(C(=O)NC(C)c3ccccc3)CC2)CC1 (centres undefined)	1.9	4.6	7.5	-5.7	-6.0	0.7
CC(=O)c1ccc(N2CCN(C(=O)/C=C/c3ccc(S(=O)(=O)NCc4ccco4)cc3)CC2)cc1	-2.9	10.4	-3.0	-16.0	5.0	39.2*
CC(C)(O)C#Cc1ccc(CN2CCN(C3CCCCC3)C(CCO)C2)s1 (centres undefined)	-12.8	0.0	16.6	-28.2	-11.5	18.3
COc1ccc(CCCN2CCC(CN3CCNC(=O)C3=O)CC2)cc1OC	-5.9	0.4	0.6	-0.8	-3.6	2.9
CCc1ccc2c(F)cccc2n1	-3.4	0.2	5.1	-1.6	2.7	12.5
Cc1ccccc1OCc1nc2ccccc2c(=O)n1/N=C/c1cn[nH]c1-c1ccccc1	-2.4	5.5	-7.3	-14.8	16.0	29.1*
O=C(CCS(=O)(=O)c1ccc(Cl)cc1)NCCN1C(=O)S/C(=C\c2ccccc2F)C1=O	-3.8	13.3	-6.8	-11.7	13.3	14.8
Cc1c(Cl)ccc2c1NC(=O)[C@]21N[C@@H](Cc2ccccc2)[C@H]2C(=O)N(c3ccc(F)cc3)C(=O)[C@H]21	17.2*	8.2	15.8	1.1	-12.7	11.5
